# PLAP act – activates human placental alkaline phosphatase; P05187; purified PLAP enzyme, luminescent substrate read-out; stronger effect = higher value; activation fold at 20 µM; actives 1.2% (n = 96,000); in the data active = activation fold above about 2
# FXIIa mix inh – blocks human factor XIIa in pooled compound mixtures. actives 0.2% (n = 62,000). inhibition, % at 5 µM. purified FXIIa, fluorogenic substrate. P00748;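 note: 0% = enzyme without compound and 100% = no enzyme blank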
# HePTP inhibitor – human HePTP phosphatase inhibition. P35236. recombinant HePTP phosphatase activity, OD absorbance. inhibition, % at 20 µM. actives 0.64% (n = 110,000). AID 521; in the data active = inhibition above about 50%;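 note: plate controls were vehicle for no effect and reference inhibitor for full effect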
# Target sequence (P35236 whole entry, looked up): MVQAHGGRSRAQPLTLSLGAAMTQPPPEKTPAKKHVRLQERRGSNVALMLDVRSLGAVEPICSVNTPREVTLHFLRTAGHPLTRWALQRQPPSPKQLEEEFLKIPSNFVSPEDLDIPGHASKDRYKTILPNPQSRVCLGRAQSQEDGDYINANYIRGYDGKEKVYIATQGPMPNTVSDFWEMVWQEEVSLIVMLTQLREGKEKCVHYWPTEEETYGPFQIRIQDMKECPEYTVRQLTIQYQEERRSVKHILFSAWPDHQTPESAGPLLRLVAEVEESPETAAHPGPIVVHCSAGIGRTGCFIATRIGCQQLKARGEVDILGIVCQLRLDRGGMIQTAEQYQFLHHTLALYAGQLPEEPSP
# CatG inh – cathepsin G (human) inhibition. inhibition, % at 5 µM (by protocol). P08311. actives 0.2% (n = 62,000). purified enzyme, AMC-tetrapeptide fluorescence, pooled mixtures;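 active = inhibition above 20% in each of the two mixture wells holding the compound; inactive = inhibition of 20% or less in either well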;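 note: 0% = enzyme control without mixture and 100% = blank lacking enzyme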
# Target sequence (P08311 21-244 limits assumed): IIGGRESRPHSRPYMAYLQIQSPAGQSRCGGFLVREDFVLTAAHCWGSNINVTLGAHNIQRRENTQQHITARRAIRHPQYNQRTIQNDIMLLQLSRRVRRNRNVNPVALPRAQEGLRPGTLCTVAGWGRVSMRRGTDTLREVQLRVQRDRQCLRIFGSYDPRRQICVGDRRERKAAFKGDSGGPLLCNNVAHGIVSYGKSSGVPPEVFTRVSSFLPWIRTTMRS
# FXIa inh mix – blocks human factor XIa in pooled compound mixtures. P03951. purified FXIa, fluorogenic substrate. inhibition, % at 5 µM. actives 0.19% (n = 62,000);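 note: each value is inhibition by a whole ten-compound pool holding the compound; 0% = enzyme with no mixture and 100% = wells lacking enzyme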
# C1s block – human complement C1s inhibition; P09871; purified C1s, fluorogenic AMC substrate, pooled mixtures; mean inhibition % of two 10-compound mixtures (stronger effect = higher value), % at 5 µM (by protocol); actives 0.16% (n = 62,000);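 active = inhibition above 20% in each of the two 10-compound mixture wells holding the compound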;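 note: 0% = enzyme wells lacking compound mixture and 100% = no-enzyme blank wells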
# Starred values were filed as active, the others as inactive; x = not tested or not shown. Most compounds without a hit are left out; they make up all but 1.4% or so of the library. Cut-off read from the data, not from the text of the source, unless noted: active = inhibition above about 20% (passing the limit was not always enough); inactive = the rest.
SMILES,PLAP act,FXIIa mix inh,HePTP inhibitor,CatG inh,FXIa inh mix,C1s block
CCOC(=O)c1sc(NC(=O)CN2CCCCC2)c(C(=O)OCC)c1C,x,x,7.9,x,x,x
Nn1c(SCC(=O)c2ccc(Cl)cc2)nc2ccccc2c1=O,x,x,8.3,x,x,x
Cc1nn(Cc2ccccc2Cl)c(C)c1NC(=O)NC12CC3CC(CC(C3)C1)C2,2*,x,x,x,x,x
O=C(O)COc1ccccc1/C=N/NC(=O)COc1c(Br)cc(Br)cc1Br,x,x,65.6*,x,x,x
Cc1ccc(NCC(=O)N/N=C\c2ccccc2OCC(=O)O)cc1,x,x,-0.3,x,x,x
O=C(O)c1ccc(NC(=O)c2ccc3c(c2)C(=O)N(c2ccc([N+](=O)[O-])cc2)C3=O)cc1,x,x,59.1*,x,x,x
CCOC(=O)c1[nH]nc2c1C(=O)N(CC)C2=O,0.9,8.6,5.1,15.4,13.6,5.5
Nc1nncn1C(=O)c1cccs1,1,15.0,4.1,22.4*,13.0,13.8
CCN(CCNC(=O)c1cccc(N2CCCC2=O)c1)c1ccccc1,1.4,1.9,9.2,6.0,7.1,10.5
CCC(C)(C)n1nnnc1C(c1ccc2ncccc2c1)N1CCN(Cc2ccc3c(c2)OCO3)CC1 (centres undefined),2.1*,7.2,-1.0,-0.5,7.1,3.3
Cc1ccccc1-c1nc(CN2CCC(C(=O)NCCCN3CC(C)CC(C)C3)CC2)c(C)o1 (centres undefined),2*,2.6,4.4,8.2,10.4,2.5
O=C(Nc1ccccc1)NC1CCCCC1,0.8,x,88.9*,x,x,x
Cn1nc(-c2ccc(N3CCOCC3)c(NC(=O)COc3ccccc3)c2)c2ccccc2c1=O,x,-17.6,-5.5,-5.4,3.3,-9.3
COc1ccccc1NC(=O)c1cc([N+](=O)[O-])ccc1Br,x,x,4.3,x,x,x
COc1ccc(-c2cc(-c3cc(OC)ccc3O)[nH]n2)cc1,2.3*,x,x,x,x,x
COc1ccc(-c2n[nH]c(C)c2-c2cc(OC)ccc2O)cc1,2*,x,x,x,x,x
CCOc1cc(N2CCOCC2)c(OCC)cc1N,x,x,68.4*,x,x,x
Clc1ccc(C2NN=C(c3ccccc3)S2)cc1 (centres undefined),x,x,5.7,x,x,x
O=C(O)CCN1C(=O)/C(=C/c2ccc(-c3ccccc3[N+](=O)[O-])o2)SC1=S,x,x,69.7*,x,x,x
CCc1ccc(-c2nc(CN3CCC(C(=O)NCCc4ccc(OC)c(OC)c4)CC3)c(C)o2)cc1,2.4*,7.8,-3.6,-0.7,-2.9,2.4
CCCCn1c(CCn2nc(C)c(Br)c2C)n[nH]c1=S,2.1*,x,x,x,x,x
COc1ccc(-c2cc(-c3cc(F)ccc3O)[nH]n2)cc1OC,1.2,4.1,10.2,0.6,4.2,-10.9
CCc1cc2c(NCCO)ncnc2s1,1,-3.0,6.1,10.6,4.4,8.1
COc1ccc(/C=C2\C(=O)N(c3ccc(C)c(Cl)c3)N=C2C)cc1[N+](=O)[O-],x,x,-6.7,x,x,x
Cc1nn(Cc2ccccc2Cl)c(C)c1NC(=O)c1cc(-c2ccc(F)cc2)on1,0.8,-0.5,-12.3,-6.0,2.1,-42.0
SMILES,PLAP act,FXIIa mix inh,HePTP inhibitor,CatG inh,FXIa inh mix,C1s block
CCN1C(=O)/C(=C\c2ccc(-c3ccccc3C(=O)OC)o2)SC1=S,x,x,6.6,x,x,x
COc1cc(C(c2c(C)[nH][nH]c2=O)c2c(C)[nH][nH]c2=O)ccc1OCc1ccc([N+](=O)[O-])cc1,2.6*,x,x,x,x,x
O=[N+]([O-])c1cc(C(F)(F)F)ccc1NCCNC(=S)Nc1ccc(Cl)cc1,0.7,x,103.9*,x,x,x
CCOC(=O)c1ccc2c(c1)C1C=CCC1C(c1cccc([N+](=O)[O-])c1)N2 (centres undefined),x,x,-13.4,x,x,x
Cc1cccc(-n2nnc(C(=O)Nc3ccc(F)cc3)c2N)c1,1,5.2,4.0,50.8*,9.6,25.1
Cc1nc(=O)c(-c2ccccc2)c(C)n1-c1ccc(OCC(=O)O)cc1,x,x,8.0,x,x,x
Cc1cccc(C(=O)Nc2ccc(NC(=O)COc3ccccc3C)cc2)c1,x,x,3.5,x,x,x
COc1ccc(-c2nnn(CC(=O)N(C3CCCCC3)C(C)C(=O)NC3CCCC3)n2)cc1OC (centres undefined),2*,-5.7,10.3,4.0,9.3,-20.5
Cc1ccc(S(=O)(=O)/N=C2\C=C(n3cnc4ccccc43)C(=O)c3ccccc32)cc1,x,x,85.1*,x,x,x
O=C(O)c1ccc2c(c1)C(=O)N(c1ccc(-c3nnc(-c4ccccc4)o3)cc1)C2=O,x,x,101.9*,x,x,x
O=C(O)c1cc(NC(=O)c2ccccc2Cl)cc(C(=O)O)c1,x,x,-12.4,x,x,x
OCCOCCNc1ncnc2sc(-c3ccccc3)cc12,2.2*,x,x,x,x,x
Cc1ccc(NC(=O)N/C=C/c2ccco2)cc1C,1.3,x,x,x,x,x
Cc1ccc(-n2[nH]c(C)c(C=Nc3ccc(C)cn3)c2=O)cc1,1.4,-1.4,-9.5,-5.8,6.8,28.9
CCOc1cc(C=C2C(=O)NC(=S)NC2=O)ccc1OCCOc1ccc(C(C)(C)C)cc1,x,x,4.7,x,x,x
COc1ccc(S(=O)(=O)NNC(=O)c2cccc(Br)c2)cc1,x,x,10.4,x,x,x
O=C(O)c1ccc(/C=C2\SC(=O)N(c3ccc(F)cc3)C2=O)cc1,x,x,99.8*,x,x,x
O=C(CSc1nc(C2CCCCC2)n(-c2ccccc2)n1)NCCN1C(=O)CSC1=O,2*,-9.0,9.3,3.9,0.5,8.7
O=c1cc(-c2ccccc2)[nH]n1-c1nc2ccccc2[nH]1,2.1*,-0.2,0.0,1.2,13.1,-2.4
COc1cccc(-c2noc(-c3cccs3)n2)c1,0.7,31.1*,0.5,4.6,1.6,2.3
CCOc1cc(CNCCSc2nnnn2C)cc(Br)c1OCc1ccccc1,2*,x,x,x,x,x
COc1ccc(C(=O)SC2=NCCS2)cc1OC,0.9,4.1,7.2,12.7,15.7,24.3*
Cc1ccc(S(=O)(=O)N2CCC(C(=O)NCCc3ccccc3)CC2)cc1,0.8,x,x,x,x,x
CN(CCNC(=O)c1cccc(N2CCCC2=O)c1)Cc1ccccc1,1.4,24.1*,0.4,5.6,0.0,-22.6
Cc1ccc(Cc2c(C)nc3c(C(=O)O)cnn3c2C)cc1,x,4.4,-10.6,-2.8,2.8,-2.2
SMILES,PLAP act,FXIIa mix inh,HePTP inhibitor,CatG inh,FXIa inh mix,C1s block
Cc1ccc(NS(=O)(=O)c2cc(C(=O)N3CCOCC3)ccc2C)cc1C,1.2,3.0,8.2,13.7,7.4,20.9*
Cc1ccc(C(=O)c2ccc(Br)cc2)cc1S(=O)(=O)Nc1cccc(O)c1,x,x,0.6,x,x,x
Cc1cc(C)cc(-n2c(C)cc(/C=N/NC(=O)CN(c3c(C)cccc3C)S(C)(=O)=O)c2C)c1,2*,x,x,x,x,x
Cc1ccc(N=Cc2c(C(F)(F)F)[nH]n(-c3ccccc3)c2=O)cc1,x,x,63.7*,x,x,x
O=C(CCCN1C(=O)/C(=C\c2ccc(F)cc2)SC1=S)Nc1ccccc1O,x,x,-1.2,x,x,x
CCOC(=O)C(=CNc1ccc(OCC)cc1)C(=O)OCC,x,x,-7.4,x,x,x
CCCc1cc(-c2n[nH]c(C(=O)OCC)c2-c2cscn2)c(O)cc1O,2.1*,x,x,x,x,x
COCc1nnc(NC(=O)c2ccc(S(=O)(=O)N3CCCCCC3)cc2)o1,1.4,-8.1,3.2,-7.5,0.3,-19.1
CC(C)(C)c1nn(-c2ccccc2)c2[nH]c(=O)c(CNCc3ccc4c(c3)OCO4)cc12,2.1*,x,x,x,x,x
CC1(C)CC(NC(=O)c2cccc(Cl)c2)CC(C)(C)N1,x,x,102.2*,x,x,x
CCOC(=O)CNC(=S)Nc1ccc(F)cc1,x,x,1.1,x,x,x
Cc1ccc(-n2c(SCC(=O)N3CCCC3)nc3c(c2=O)SCC3)cc1,0.9,0.6,6.9,11.0,6.8,20.9*

# Screening data from PubChem.
